Reference: PubChem BioAssay (NCATS)
Inconclusive results are not listed. Active and inactive are the calls of the source. Calls come from the whole dose curve; as a rule, active = well fitted cell-killing curve with a large enough effect; inconclusive = small, poorly fitted or top-dose-only effect, or effect the other way; inactive = flat fitted curve, though single readings scatter.

Columns and labels:
Test in all cases: Primary qHTS to identify gynecologic anti-cancer compounds using libraries of approved drugs and bioactive compounds (AID 1345084); note: nearly all actives have a fitted effect of over 55% in size
C33A = settings: Gynecologic cancer cell panel viability, ATPlite luminescence, 48 h; series mostly up to 57.5 µM
How it was run: (§1)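 Cytotoxicity screen measuring ATP content by luciferase luminescence. Each compound is applied at five concentrations for 48 h at 37 C with 5% CO2.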

CAOV3 = settings: Gynecologic cancer cell panel viability, ATPlite luminescence, 48 h; series mostly up to 57.5 µM
How it was run: as §1

CASKI = settings: Gynecologic cancer cell panel viability, ATPlite luminescence, 48 h; series mostly up to 57.5 µM
How it was run: as §1

Es-2 = settings: Gynecologic cancer cell panel viability, ATPlite luminescence, 48 h; series mostly up to 57.5 µM
How it was run: as §1

HeLa = settings: Gynecologic cancer cell panel viability, ATPlite luminescence, 48 h; series mostly up to 57.5 µM
How it was run: as §1

Hek293T = settings: Gynecologic cancer cell panel viability, ATPlite luminescence, 48 h, control line for the selectivity index; series mostly up to 57.5 µM
How it was run: as §1

JEG-3 = settings: Gynecologic cancer cell panel viability, ATPlite luminescence, 48 h; series mostly up to 57.5 µM
How it was run: as §1

OV90 = settings: Gynecologic cancer cell panel viability, ATPlite luminescence, 48 h; series mostly up to 57.5 µM
How it was run: as §1

PA-1 = settings: Gynecologic cancer cell panel viability, ATPlite luminescence, 48 h; series mostly up to 57.5 µM
How it was run: as §1

Tov-21-G = settings: Gynecologic cancer cell panel viability, ATPlite luminescence, 48 h; series mostly up to 57.5 µM
How it was run: as §1

Tov112D = settings: Gynecologic cancer cell panel viability, ATPlite luminescence, 48 h; series mostly up to 57.5 µM
How it was run: as §1

SKOV3 = settings: Gynecologic cancer cell panel viability, ATPlite luminescence, 48 h; series mostly up to 57.5 µM
How it was run: as §1

Measured: Potency

CC(C)n1c(=O)c(C(=O)NC2CC3CCC(C2)N3C[C@@H](O)CN(C)S(C)(=O)=O)cc2ccccc21 (some centres not stated)
not listed: SKOV3
inactive: all other assays above

COC1CCN(c2cccc(-c3cc(NC(C)=O)nc(-n4nc(C)cc4C)n3)n2)CC1
not listed: SKOV3
inactive: all other assays above

C/C(=C/CO)CCC1C(C)CCC2C(C)(C)CCCC12C (configuration not stated)
not listed: SKOV3
inactive: all other assays above

N#CC(CCCN1CCN(/N=C/c2cccnc2)CC1)(c1ccccc1)c1ccccc1
not listed: SKOV3
inactive: all other assays above

CCc1cc2c(cc1CC)CC(NCC(O)c1ccc(O)c3[nH]c(=O)ccc13)C2 (configuration not stated)
not listed: SKOV3
inactive: all other assays above

O=c1cc(OCc2ccc(F)cc2)ccn1-c1ccc(OCCN2CCCC2)cc1
not listed: SKOV3
inactive: all other assays above

CC(C)c1noc(C2CCN(c3ncnc(Nc4ccc(S(C)(=O)=O)cc4F)c3[N+](=O)[O-])CC2)n1
not listed: SKOV3
inactive: all other assays above

CCCCC1CCN(CCCN2C(=O)CCc3ccccc32)CC1
not listed: PA-1
inactive: all other assays above

CC(=O)O[C@@H]1C[C@@]2(C)C(CC[C@]3(C)C2CC=C2C4CC(C)(C)CC[C@]4(C(=O)O)CC[C@]23C)C(C)(C)[C@H]1O (some centres not stated)
not listed: SKOV3
inactive: all other assays above

COc1cc(/C=C/C(=O)NCCn2c(C(F)(F)F)cc3ccccc32)cc(OC)c1OC
not listed: SKOV3
inactive: all other assays above

CCOC(=O)C1(CCOc2ccccc2)CCN(Cc2ccc(O)c(Cl)c2)CC1
not listed: SKOV3
inactive: all other assays above

CCOC(=O)CCNc1cc(N2CCc3ccccc3CC2)nc(-c2cccnc2)n1
not listed: SKOV3
inactive: all other assays above

O=C(Nc1nnc(-c2ccc3c(c2)OCCO3)o1)C1CCCCC1
not listed: SKOV3
inactive: all other assays above

C/C=C(\C)C(=O)OC1C[C@@]2(COC(C)=O)O[C@H]2/C=C\[C@@]2(C)O[C@@H]2[C@H]2OC(=O)C(COC(C)=O)=C12 (some centres not stated)
not listed: SKOV3
inactive: all other assays above

Cn1cc(-c2ccc3c(c2)CCN3C(=O)Cc2cccc(C(F)(F)F)c2)c2c(N)ncnc21
not listed: Tov-21-G | SKOV3
inactive: all other assays above

C=C1C(=O)O[C@@H]2C[C@H](C)C3=CC(=O)[C@H](O)[C@@]3(C)C[C@H]12
not listed: SKOV3
inactive: all other assays above

CN(C)CCOC(C)(c1ccccc1)c1ccc(Cl)cc1 (configuration not stated)
not listed: SKOV3
inactive: all other assays above

COc1ccc2nccc(C(=O)CC[C@@H]3CCN(CC#Cc4cc(F)cc(F)c4F)C[C@@H]3C(=O)O)c2c1
not listed: SKOV3
inactive: all other assays above

O=c1nc(-c2ccccn2)sc2ccccc12
not listed: Tov-21-G | SKOV3
inactive: all other assays above

C[C@@H](NC(=O)[C@H](O)c1cc(F)cc(F)c1)C(=O)N[C@@H]1C(=O)N(C)c2ccccc2-c2ccccc21
not listed: SKOV3
inactive: all other assays above

CCCOc1ccc(S(=O)(=O)N2CCN(CCO)CC2)cc1-c1nc2c(CCC)cn(CC)c2c(=O)[nH]1
not listed: PA-1
inactive: all other assays above

CCn1c(N)c(C(=O)NC)c(=O)c2ccc(C#CC(C)(O)COC)nc21 (configuration not stated)
not listed: SKOV3
inactive: all other assays above

N#Cc1cc(C2=Nc3ccc(Br)cc3NC(=O)C2)ccn1
not listed: SKOV3
inactive: all other assays above

O=C(N[C@H]1CCC[C@H](CO)C1)C1CCN(c2nc3cc(Cl)c(-c4ccc(Cl)cc4)cc3o2)CC1
not listed: SKOV3
inactive: all other assays above

C=C1C(=O)O[C@@H]2C[C@]3(C)[C@@H](CCC(C)O)[C@@H]3C[C@H]12 (some centres not stated)
not listed: Tov-21-G | SKOV3
inactive: all other assays above
